An excerpt weighted towards active compounds, which were near 0.78% of everything screened.
3CLpro inhibitor – SARS-CoV 3CLpro protease inhibition; P0C6X7; recombinant SARS-CoV 3CLpro, quenched FRET peptide cleavage; inhibition, % at 6 µM; hit rate 0.14% among 290,000; AID 1706; in the data active = inhibition above about 12%
PriA SSB inh – inhibitors of Klebsiella pneumoniae PriA binding to SSB C-terminal tail; AlphaScreen SSBct-PriA binding, biotinylated peptide; inhibition, % at 33 µM; hit rate 0.6% among 430,000; AID 1272365; in the data active = inhibition mostly above about 37%, no sharp cut-off; inactive = mostly below about 20%
BJeLR lethal – kills HRASV12-expressing BJeLR cells. BJeLR (HRASV12) viability, CellTiter-Glo ATP luminescence, 48 h. inhibition, % (test concentration not listed). hit rate 0.17% among 300,000. AID 1554; in the data active = inhibition above about 50%
Numbers stand for hits; - = inactive; . = no result shown; ! = not active in a repeat.

SMILES	3CLpro inhibitor	PriA SSB inh	BJeLR lethal
CCOC(=O)N1CCC(Nc2cc(C)nc3c(-c4ccccc4OC)c(C)nn23)CC1	-	104	-
Cc1cc(-c2nnc(NC(=O)Cc3ccc(S(C)(=O)=O)cc3)o2)n(C)n1	.	43.0	.
Cc1c(C(=O)N2CCN(Cc3ccc4c(c3)OCO4)CC2)cccc1[N+](=O)[O-]	-	-	-
O=C(CSC1=Nc2cccnc2Nc2ccccc21)Nc1ccc(F)cc1F	.	41.0	.
CCSc1oc(-c2ccco2)nc1[P+](c1ccccc1)(c1ccccc1)c1ccccc1	.	-	.
O=[N+]([O-])/C=C/c1c(OCc2ccccc2)ccc2ccccc12	-	.	81
CC(Nc1cc(N2CCNCC2)ccc1[N+](=O)[O-])c1ccccc1 (stereo unspecified)	-	-	-
Cc1csc(NC(=O)CSc2nnc(NC(=O)/C=C/c3ccc4c(c3)OCO4)s2)n1	.	-	.
CC(C)c1ccc(NC(=O)Cc2coc3ccc4ccccc4c23)cc1	.	-	.
CC(C)(C)NC(=O)N1CCC(CNC(=O)CCc2ccc(S(C)(=O)=O)cc2)CC1	.	-	.
COc1ccc(C(=O)C=C(C)Nc2ccc3c(c2)OCO3)cc1	.	-	.
O=C(CSC1=Nc2cccnc2Nc2ccccc21)Nc1ccc(OC(F)(F)F)cc1	.	-	.
O=C(COc1ccccc1)N(CCCN1CCOCC1)c1nc2c(Cl)cccc2s1	.	-	.
CN(C)c1cc2c3ccccc3n(C)c2cc1N	.	66.2	.
C=CCN(c1ccccc1)S(=O)(=O)c1cccc(C(=O)Nc2ccncc2)c1	.	-	-
COC(=O)N1CCC(C(=O)O)CC1	.	-	.
COc1ccc(CC(=O)N2CCCC(c3nnc(C)s3)C2)cc1 (stereo unspecified)	.	-	.
COc1ccc(C=C2C=C(C(C)(C)C)C(=O)C(C(C)(C)C)=C2)cc1OC	-	-	79.9
COC(=O)c1ccc(C(=O)Nc2nnc(-c3cc(C)n(C)n3)o2)cc1	.	95.0	.
CN(C)S(=O)(=O)c1cccc(NC(=S)NN=Cc2cc(Br)ccc2O)c1	.	47	.
CCc1cccc(NC(=O)CNC(=O)N2CC(=O)Nc3ccccc32)c1	-	-	-
CN1CC(=O)NC1=NC(=O)Nc1ccc(O)cc1	.	-	.
COc1cccc(OCC(O)CN2CCC(CN3C(=O)c4cccc5cccc(c45)C3=O)CC2)c1 (stereo unspecified)	-	-	-
C(=C\c1ccccc1)/CSc1nnc(-c2ccccn2)n1Cc1ccco1	-	67.8	-
CCOc1ccc(-c2cn3c(CC(=O)NCCc4ccc(OC)cc4)csc3n2)cc1	.	-	.
SMILES	3CLpro inhibitor	PriA SSB inh	BJeLR lethal
CC(=O)Nc1ccc(SCC(=O)Nc2nc3ccc(C)cc3s2)nn1	.	-	.
CC(=O)N(Cc1c(C)nn(-c2ccccc2)c1Cl)c1ccc(Cl)cc1	-	-	-
COc1ccc(CNCc2cc3c(cc2[N+](=O)[O-])OCO3)cc1	-	-	-
CCS(=O)(=O)C1CN(C(=O)c2ccc(OCC(C)C)nc2)C1	.	-	.
CCCN1CCCc2cc(CCNS(=O)(=O)c3ccc(OC)c(F)c3)ccc21	.	66	.
CCN1/C(=C/C=C/C=C/C=C/c2sc3ccccc3[n+]2CC)Sc2ccccc21	-	.	63
Cc1ccsc1C=NNc1nc(=O)[nH]nc1C	.	67	.
CCCC12CN3CC(C)(CN(C1)C3c1cccs1)C2=O (stereo unspecified)	-	-	-
O=C(c1cccc2[nH]ccc12)N1CCSCC1	.	-	.
Cc1[nH]c2ccccc2c1C(=O)COC(=O)c1ccc([N+](=O)[O-])s1	-	44.6	-
CC(=O)Nc1ccc(SCC(=O)Nc2cc(C)on2)nn1	.	-	.
Cc1ccccc1/C=C/C12NC(=O)CN1c1ccccc1C2(C)C (stereo unspecified)	-	-	-
CC(C)(C)c1ccc(-n2nc(C#N)c(Cl)cc2=O)cc1	-	-	56.0
OCCN1CCN(CC(O)COc2ccc3c(c2)OCO3)CC1 (stereo unspecified)	-	-	-
N#Cc1nc(-c2ccco2)oc1N1CCCC1	-	-	-
CC(=O)Nc1ccc(NC(=O)CN2CCN(c3nccn3C)CC2)cc1	.	-	.
O=C(c1cc(-c2ccco2)[nH]n1)N1CCN(c2nc3c(C(F)(F)F)cccc3s2)CC1	.	-	.
CC(C)CN(C1CCS(=O)(=O)C1)S(=O)(=O)c1ccc(Cl)c([N+](=O)[O-])c1 (stereo unspecified)	.	41	.
CCOc1cn(C)c(C(=O)Nc2cccc(F)c2)cc1=O	.	-	.
Cc1cc(N2CCCC2)nc(Nc2ccc(NS(=O)(=O)c3ccc(Cl)cc3)cc2)n1	.	-	.
NC(=O)C1CCN(c2c([N+](=O)[O-])cc(C(F)(F)F)cc2[N+](=O)[O-])CC1	-	-	-
COc1ccc(N2C(=O)/C(=C/c3ccc(C)o3)C(=O)NC2=S)cc1	-	-	51
COc1ccccc1/C=C1\SC(=O)N(CCC(=O)NNC(=O)c2ccccc2Cl)C1=O	-	-	-
c1ccc(-c2nnc(-c3ccccn3)nc2-c2ccccc2)cc1	.	-	.
CCOC(=O)C(=NNc1ccc([N+](=O)[O-])cc1[N+](=O)[O-])C(=O)OCC	.	90.0	.
SMILES	3CLpro inhibitor	PriA SSB inh	BJeLR lethal
COc1ccc(C(C(=O)NC2CCCCC2)N(C(=O)CCl)c2ccc(OC)cc2)cc1 (stereo unspecified)	-	-	117.9
CCC(C)Sc1cc(-c2nc3ccc(C)cn3c2NCc2ccccc2)ccc1OC (stereo unspecified)	.	38.8	-
Nc1ncc(Br)c2ncccc12	.	-	.
COc1cc2nc(C3CCC3)nc(N3CCN(c4ccccc4OC)CC3)c2cc1OC	-	39.1	-
Oc1c(Cl)cc(Cl)c2cccnc12	-	83!	-
CC(=O)Nc1ccccc1OC1OC(COC(C)=O)C(OC(C)=O)C(OC(C)=O)C1NC(C)=O (stereo unspecified)	.	-	.
COc1ccc(NC(=O)CS(=O)(=O)c2ccc(C)cc2)c(OC)c1	-	-	-
COc1ccc(SCCC(=O)Nc2ccc3sccc3c2)cc1	.	43	.
Cc1cc2c(cc1C)C(c1cc(Br)ccc1F)CC(=O)N2 (stereo unspecified)	-	-	-
O=C(CSc1cccc2cccnc12)c1ccc([N+](=O)[O-])cc1	.	57.6	.
Cc1ccc2[nH]c3c(=O)n(CCC(=O)N4CCN(c5cc(Cl)ccc5C)CC4)cnc3c2c1	.	-	.
Cc1cc(C)nc(SC2=CS(=O)(=O)c3ccccc32)n1	-	-	-
O=S(=O)(c1ccc(Cl)cc1)c1nc(-c2ccco2)oc1N1CCOCC1	-	-	-
N#Cc1nc(-c2ccco2)oc1N1CCN(C(c2ccccc2)c2ccccc2)CC1	-	-	-
COc1ccccc1NC(=S)NCCc1c[nH]c2ccccc12	-	45	-
CCSc1cccc(C(=O)Nc2ccc(OC)cc2[N+](=O)[O-])c1	.	51	.
CCOC(=O)c1c(NC(=O)CN2CCCCC2)sc(CN(C)C)c1-c1ccccc1	-	-	-
COC(=O)C1CCN(c2c([N+](=O)[O-])cc(C(F)(F)F)cc2[N+](=O)[O-])CC1	-	58.7	-
COc1ccc(NC(=O)COc2cc(C)nc(-c3ccc(F)cc3)n2)c(OC)c1	.	-	.
C[C@](O)(CNS(=O)(=O)c1ccccc1Br)c1cc2ccccc2s1	.	-	.
COc1ccc(Cl)cc1NC(=O)C(=O)NCC(=O)N1CCOC(c2ccccc2)C1 (stereo unspecified)	.	-	.
Nc1ccccc1Nc1ccccc1	-	64	-
COCCn1c(NS(=O)(=O)c2ccc(C)cc2)c(S(=O)(=O)c2ccc(C)cc2)c2nc3ccccc3nc21	.	63	.
COc1ccc(CNC(=O)NCCOc2cc(C)cc(C)c2)cc1OC	.	-	.
CN(C)C[C@H]1CSCCCN1C(=O)c1ccc(Br)o1	.	-	.
CCCN1CCCc2cc(CCNS(=O)(=O)c3ccc(OCC)c(C)c3)ccc21	.	56	.

From PubChem
